High-throughput results (PubChem)
FBW7 act: FBW7 E3 ligase activators, primary screen, biochemical, AlphaScreen, human; F-box/WD repeat-containing protein 7 (Homo sapiens), Q969H0; AlphaScreen FBW7–phospho-cyclin E peptide binding, activator screen; normalized activity (activation), % at 26.1 µM; 650,000 compounds, 0.13% hits; in the data active = normalized activity above about 1.9%;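 also: purified mutant Fbw7 with reduced substrate affinity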
MITF primary: MITF inhibitors, primary screen, biochemical, AlphaScreen, human; AlphaScreen MITF homodimerization, bead proximity signal; AID 1259374, 2018; Microphthalmia-associated transcription factor (Homo sapiens), O75030; inhibition, % at 2.6 µM; 650,000 compounds, 0.91% hits; in the data active = inhibition above about 50%;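 also: 0% = vehicle wells with protein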
GPR151 ag: activators of human GPR151, primary screen, cell-based, PathHunter beta-arrestin, luminescence; G-protein coupled receptor 151 (Homo sapiens), Q8TDV0; PathHunter beta-arrestin GPR151 cells; activation, % at 11.2 µM; 650,000 compounds, 1% hits; AID 1508602, 2020; in the data active = activation above about 4.9%;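 also: 0% = median of compound wells and 100% = cells with positive control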
Target sequence (Q8TDV0 whole entry, looked up): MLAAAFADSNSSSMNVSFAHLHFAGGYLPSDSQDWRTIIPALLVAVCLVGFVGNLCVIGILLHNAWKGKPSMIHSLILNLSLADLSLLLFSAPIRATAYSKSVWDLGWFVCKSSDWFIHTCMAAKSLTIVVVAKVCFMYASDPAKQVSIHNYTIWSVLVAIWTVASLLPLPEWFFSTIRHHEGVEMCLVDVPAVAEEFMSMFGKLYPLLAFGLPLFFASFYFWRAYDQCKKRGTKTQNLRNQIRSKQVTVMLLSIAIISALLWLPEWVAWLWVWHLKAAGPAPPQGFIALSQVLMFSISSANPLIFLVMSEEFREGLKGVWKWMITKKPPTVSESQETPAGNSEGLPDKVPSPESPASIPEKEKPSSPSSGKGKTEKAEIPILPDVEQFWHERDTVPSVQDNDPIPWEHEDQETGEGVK
TEAD-YAP inh: TEAD-YAP interaction inhibition, primary screen, TEAD-YAP interaction inhibitor project, luminescence, HEK-TIYL cells. TEAD-Gal4/YAP UAS-luciferase luminescence. inhibition, % at 9.12 µM. 640,000 compounds, 1.4% hits. AID 1259422, 2018; in the data active = inhibition above about 32%;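 also: 0% = median of test compound wells and 100% = reference inhibitor wells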
Numbers without * were called inactive. The list is not random: actives were taken first. Their share in the collection is about 3.4%.

`O=C(NC1CCCCCCCCCCC1)c1ccc([N+](=O)[O-])cc1Cl` gave FBW7 act 0, MITF primary -13, GPR151 ag 1 and TEAD-YAP inh -13.
Screening Oc1cccnc1NC(c1ccccc1F)c1ccc2cccnc2c1O (centres undefined) returned FBW7 act 0, MITF primary 45, GPR151 ag 1 and TEAD-YAP inh 36*.
Cc1ccc(-c2nc(Nc3ccccc3)s[n+]2CS(=O)(=O)c2ccccc2)cc1 was read as FBW7 act 0, MITF primary 9, GPR151 ag -5 and TEAD-YAP inh 66*.
`COc1ccc(OC)c(C=C2C(=O)OC(C)(c3ccccc3)OC2=O)c1` (centres undefined) gave FBW7 act 0, MITF primary 22, GPR151 ag 1 and TEAD-YAP inh -8.
For COc1ccccc1-n1c(SCC(=O)Nc2nccs2)nnc1-c1cccnc1 the results were FBW7 act 0, MITF primary 0, GPR151 ag 0 and TEAD-YAP inh 56*.
Screening OCCNc1nc(N2CCCC2CO)nc2c1ncn2-c1ccccc1 (centres undefined) returned FBW7 act 0, MITF primary 3, GPR151 ag -1 and TEAD-YAP inh 55*.
CN(C)c1ccccc1C(=O)N1CCC2(CCC(=O)N2Cc2ccccc2F)CC1 was read as FBW7 act 0, MITF primary 4, GPR151 ag -1 and TEAD-YAP inh -5.
`CCC(C)C(=O)Nc1ccc(O)cc1C(=O)O` (centres undefined) gave FBW7 act 0, MITF primary 13, GPR151 ag -2 and TEAD-YAP inh -5.
For Cc1ccc(N(Cc2ccc(Br)cc2)C(=O)c2ccc(Br)cc2)cc1 the results were FBW7 act 0, MITF primary 13, GPR151 ag 1 and TEAD-YAP inh 0.
`CCN(Cc1ccccc1)S(=O)(=O)c1cc(C(=O)Nc2ccc(Br)cc2)ccc1F` gave FBW7 act 0, MITF primary -1, GPR151 ag 1 and TEAD-YAP inh 50*.
For O=C(OCc1nc2ccccc2s1)c1ccc(O)cc1 the results were FBW7 act 0, MITF primary 6, GPR151 ag -6 and TEAD-YAP inh -13.
For Cc1cccc(-n2cc(-c3cc4ccccc4oc3=O)[nH]c2=S)c1 the results were FBW7 act 0, MITF primary 6, GPR151 ag -1 and TEAD-YAP inh 81*.
COC(=O)c1ccc(C(=O)OC)c(NC(=S)N(C)CCC#N)c1 was read as FBW7 act 0, MITF primary 8, GPR151 ag 2 and TEAD-YAP inh -1.
COc1ccc(Oc2coc3cc(OC(=O)c4c(OC)cccc4OC)ccc3c2=O)cc1 was read as FBW7 act 0, MITF primary 5, GPR151 ag 1 and TEAD-YAP inh 5.
For N#Cc1c(NC(=O)CCN2C(=O)c3ccccc3C2=O)sc2c1CCCCC2 the results were FBW7 act 0, MITF primary 7, GPR151 ag 0 and TEAD-YAP inh 17.
Screening Cc1ccc(NC(=O)CN2CCOCC2)cc1Br returned FBW7 act 0, MITF primary -5, GPR151 ag 1 and TEAD-YAP inh 3.
For Cc1ccc(-c2coc3c(C)c4oc(=O)cc(C)c4cc23)cc1 the results were FBW7 act 0, MITF primary -7, GPR151 ag 0 and TEAD-YAP inh 12.
For CC1(C)CC(=O)C2=C(C1)Nc1ccccc1NC2c1cccc(F)c1 (centres undefined) the results were FBW7 act 0, MITF primary 4, GPR151 ag -1 and TEAD-YAP inh 11.
Cc1cc(C=C2C(=O)NC(=O)NC2=O)c(C)n1-c1ccc(C(=O)O)c(Cl)c1 was read as FBW7 act 0, MITF primary 54*, GPR151 ag 0 and TEAD-YAP inh 6.
Screening Cc1[nH]n(-c2ccccc2)c(=O)c1C(=O)c1ccc(Cl)cc1 returned FBW7 act 0, MITF primary -3, GPR151 ag -1 and TEAD-YAP inh 61*.
`COc1cccc(-c2nnc(SCC(=O)Nc3ccccc3OC)n2-n2cccc2)c1` gave FBW7 act 0, MITF primary 2, GPR151 ag -1 and TEAD-YAP inh 50*.
